PLK1 PBD block: inhibitors of human PLK1 polo-box domain binding; Potency, µM, most hits filed as inhibitors; Plk1 PBD binding of FITC phosphopeptide, fluorescence polarization; 2.8% of 360,000 active; AID 720504; note: series mostly up to about 57 µM; nearly all actives have a fitted effect of over 65% in size
Target sequence (P53350 whole entry, looked up, the tested form may be a part): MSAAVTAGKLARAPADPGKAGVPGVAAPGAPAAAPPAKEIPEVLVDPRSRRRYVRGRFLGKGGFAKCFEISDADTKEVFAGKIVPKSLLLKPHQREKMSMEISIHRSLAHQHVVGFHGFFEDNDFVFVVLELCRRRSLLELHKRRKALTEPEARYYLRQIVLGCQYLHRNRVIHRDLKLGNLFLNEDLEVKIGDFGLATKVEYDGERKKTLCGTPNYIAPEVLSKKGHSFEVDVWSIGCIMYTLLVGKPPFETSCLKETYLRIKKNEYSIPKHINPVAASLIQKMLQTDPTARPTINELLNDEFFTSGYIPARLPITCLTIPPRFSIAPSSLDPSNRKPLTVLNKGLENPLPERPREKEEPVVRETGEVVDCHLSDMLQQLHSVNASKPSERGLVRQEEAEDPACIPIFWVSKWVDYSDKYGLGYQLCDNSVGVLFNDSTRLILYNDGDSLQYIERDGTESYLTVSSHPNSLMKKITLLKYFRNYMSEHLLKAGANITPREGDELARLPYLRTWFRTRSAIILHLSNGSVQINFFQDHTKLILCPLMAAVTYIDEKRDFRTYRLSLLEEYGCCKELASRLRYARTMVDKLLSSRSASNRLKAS
FEN1 inhibitor: inhibitors of human flap endonuclease 1; P39748; Recombinant FEN1 flap cleavage, fluorescence, 15 min; 0.35% of 390,000 active; Potency, µM (titrated, usually from 114 µM), most hits filed as inhibitors; note: nearly all actives have a fitted effect of over 65% in size
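Nuclease activity of 10 nM FEN1 was measured after 15 min of room-temperature exposure to titrated compounds, by adding 50 nM flap substrate and reading plates at 0 and 15 min.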
PI5P4K alpha inh: PI5P4K alpha (human) kinase inhibition. P48426. 1.2% of 330,000 active. PI5P4Kalpha enzyme, ADP-Glo luminescence, 60 min; active compounds read low. max response, %; active = max response of -50% or lower; inconclusive = between -30% and -50%; inactive = -30% or higher; note: value at the top dose of about 77 µM
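Reactions run in 0.038 M HEPES pH 7.4, 0.28 mM EGTA, 0.1% CHAPS and 5% DMSO, with PI5P4Kalpha, substrate, compound and 5 microM ATP final, one hour at room temperature. Readout is ADP-Glo luminescence.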
WRN inhibitor: blocks human WRN helicase; Q14191; WRN helicase unwinding, fluorescent forked duplex, kinetic; Potency, µM (highest dose often 114 µM), most hits filed as inhibitors; 0.46% of 360,000 active; note: nearly all actives have a fitted effect of over 55% in size
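Screening of the MLSMR collection measured strand separation of a quenched forked DNA duplex (100 nM) by 20 nM WRN with 2 mM ATP, all final. Compounds were preincubated with enzyme 15 min at room temperature.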
VDR inhibitor: vitamin D3 receptor (human) inhibition. P11473. VDR-SRC2-3 peptide fluorescence polarization, 2 h. Potency, µM, hits mostly inhibitors. 0.93% of 400,000 active. AID 504847
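Signal is fluorescence polarization, reporting how far test compounds block the interaction of VDR with the SRC2-3 coregulator peptide after a 2 h room-temperature incubation.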
TCR act: activators of T cell receptors. primary human leukocytes, anti-CD3, IL-2 HTRF, 48 h. 330,000 tested, under 10 active. AID 504894. Potency, µM (titrated, usually from 9.22 µM), usual class: activators
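Compounds are tested in HTS on primary human leukocytes co-incubated with a-CD3 beads for 48 hr. IL-2 output is measured by time-resolved FRET.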
Hits are given with their value; n = inactive; u = inconclusive; x = no result given; [ ] = another dose, or the depositor's remark. In the library only some 3.7% were active in any assay of this set; here they are far more common. Unless noted, calls come from the whole dose curve; as a rule, active = well fitted curve in the direction sought with a large enough effect; inconclusive = small, poorly fitted or top-dose-only effect, or another doubt; inactive = no such curve, though single readings can be large; an effect the other way counts as inactive or inconclusive.

SMILES	PLK1 PBD block	FEN1 inhibitor	PI5P4K alpha inh	WRN inhibitor	VDR inhibitor	TCR act
CN(c1ccccc1)S(=O)(=O)c1cccc(NC(=O)Cn2cnc3c2c(=O)n(C)c(=O)n3C)c1	n	n	n	n	n	n
Cc1ccccc1Oc1nc2c(C)cccn2c(=O)c1/C=C(\C#N)C(=O)NC1CCS(=O)(=O)C1 (configuration not stated)	n	n	n	n	40µM	n
CCOC(=O)N1CCN(S(=O)(=O)N2CCCC(C(=O)NCc3ccc(F)cc3)C2)CC1 (configuration not stated)	n	n	n	n	n	n
COc1cc(NS(=O)(=O)c2ccc(N/C=C\C(=O)c3ccc(C)cc3)cc2)nc(OC)n1	3.4µM	n	u	n	n	n
O=C(NNc1ccccc1[N+](=O)[O-])Nc1ccc(F)cc1F	n	n	n	n	n	n
CC(C)Cn1c(N)c(C(=O)COC(=O)c2cc(-c3ccccc3)nc3ccccc23)c(=O)n(C)c1=O	n	n	n	n	n	n
CCCCOC(=O)c1ccc(NS(=O)(=O)c2c(C)nc3scc(C)n3c2=O)cc1	x	n	x	x	n	x
CC(=O)Oc1ccc(N(C(C)=O)S(=O)(=O)c2ccc(C)cc2C)c2ccccc12	n	n	n	n	n	n
O=C(O)/C(CC(=O)c1ccc(Cl)cc1)=N/Nc1ccc([N+](=O)[O-])cc1[N+](=O)[O-]	23.8µM	n	-53.4	n[11.6 µM]	n	n
COc1ccc([C@@H]2CC(=O)c3c(O)cc(O[C@@H]4O[C@H](CO)[C@@H](O)[C@H](O)[C@H]4OC4O[C@@H](C)[C@H](O)[C@@H](O)[C@H]4O)cc3O2)cc1O (some centres not stated)	x	x	x	x	n	x
CN1CCN(/C=C2\SC(=S)NC2=O)CC1	n	n	n	n	n	n
CCC(C)NC(=O)C1c2ccccc2C(=O)N(c2ccc(OC)cc2)C1c1ccc(OC)cc1 (configuration not stated)	24µM	n	n	n	u	x
CCn1c(N)c(C(=O)NCc2ccc3c(c2)OCO3)sc1=S	24µM	n	n	n	n	n
CCn1nc([N+](=O)[O-])c(C(C#N)c2nc3cc(C(F)(F)F)ccc3s2)c(Cl)c1=O (configuration not stated)	24µM	u	x	u	u	n
CCN(CC)S(=O)(=O)c1ccc(NC(=O)Cc2cccs2)cc1	27µM	n	u	n[11.6 µM]	n	n
O=C(C[n+]1cccc(Br)c1)c1ccc(Br)cc1	x	n	x	x	x	x
O=C(C#Cc1ccccc1)c1ccco1	3.4µM	n	n	u	22µM	n
COc1ccc(CN(CCCN)c2ccc(Br)cn2)cc1	x	n	x	x	n	x
C/C(=C\C(=O)c1ccccc1)Nc1ccc(Cl)c(Br)c1	27µM	n	n	n	n	n
Cc1ccc(S(=O)(=O)N(C(=O)c2ccncc2)c2ccc(OC(=O)c3ccncc3)c3ccccc23)cc1	9.47µM	n	n	n	u	n
CN(C)C(=S)c1ccc(N(C)C)cc1	27µM	n	n	n	u	n
Nc1nc(NCCO)nc(N2CCCCCC2)c1[N+](=O)[O-]	n	n	n	n	n	n
Cc1ccc(NC(=O)c2cccc(NC(=O)/C=C/c3ccco3)c2)cc1C	n	n	-63.9	n[11.6 µM]	n	n
COc1ccc(C(=O)Nc2cccc(-c3nc4cccnc4s3)c2C)c(OC)c1	x	n	x	x	n	x
COc1ccc(/C=N/N2CCN(C3c4ccccc4-c4ccccc43)CC2)cc1O	27µM	n	n	n	n	n
SMILES	PLK1 PBD block	FEN1 inhibitor	PI5P4K alpha inh	WRN inhibitor	VDR inhibitor	TCR act
Cc1c(C(=O)Oc2cc(N)n(S(C)(=O)=O)n2)cccc1[N+](=O)[O-]	12µM	n	n	n	79µM	n
CC1=CC(=O)C(C(C)C)=C/C1=N/OC(=O)c1cccc([N+](=O)[O-])c1	3.77µM	n	x	n	n	n
CCOC(=O)N1CCC(NC(=O)CS(=O)(=O)Cc2nc(-c3ccc(OC)cc3)oc2C)CC1	21µM	n	n	n	u	n
CC[n+]1c(/C=C/C=C2/N(C)c3ccccc3C2(C)C)sc2ccccc21	x	x	x	x	35µM	x
COc1cc(OC)c(N(C)C(=O)c2c(C)oc3ncnc(N4CCCCC4)c23)cc1Cl	x	n	x	x	n	x
NC(=O)c1ccccc1NC(=S)NC(=O)CCc1ccccc1	15µM	n	u	u	u	n
C[N+](C)(C)C/C=C1/COCO1	3.4µM	n	u	n	n	n
COc1ccc2c(c1)O[C@@H](c1ccc3c(c1)OCO3)[C@H](OC(=O)NS(=O)(=O)c1ccc(F)cc1)C2=O	x	x	x	x	n	x
CCOc1ccc(OCC)c(NC(=O)c2cnc(SC)nc2-c2ccccc2)c1	x	u	x	x	n	x
Cc1ccc(Nc2cc(=O)[nH]c(=O)[nH]2)cc1C	n	n	n	n	n	n
Cc1cc(NC(=O)CSc2nc(N)c(NC(=O)c3ccco3)c(=O)[nH]2)no1	29.9µM	n	n	n	u	n
O=C(NCNC(=O)c1ccccc1)c1ccccc1	n	n	x	n	n	n
COc1ccccc1CC(=O)Nc1nc(-c2ccc(F)c(F)c2)cs1	n	n	n	n	n	n
COc1cccc2c1-c1c(O)cccc1C2=O	n	n	n	n	n	n
O=C(CN1C(=O)C2(SCC(=O)N2c2cccc(F)c2)c2ccccc21)NCCc1ccccc1 (configuration not stated)	x	n	x	x	n	x
O=C(CC(=O)Nc1ccc(Cl)cc1Cl)Nc1ccc(Cl)cc1Cl	30µM	n	n	n	n	n
C=CCn1c(SCC(=O)NCc2ccc3c(c2)OCO3)nc2scc(-c3ccccc3)c2c1=O	n	n	n	n	n	n
CCOC(=O)C1=NOC2(C1)C(=O)Nc1ccc(OC(F)(F)F)cc12 (configuration not stated)	n	x	n	n	x	x
c1ccc(-c2[nH]ncc2-c2ccnc3ccccc23)nc1	x	x	x	x	n	x
CCOc1ccc(Nc2c(S(=O)(=O)c3ccccc3)cnc3ccc(CC)cc23)cc1	x	n	x	x	n	x
CCCCN(C(=O)CCC(=O)O)C1CC(=O)N(c2ccc(OCCC)cc2)C1=O (configuration not stated)	n	n	n	n	n	n
COc1ccc(-c2noc(-c3ccccc3NC(=O)c3cc(OC)c(OC)c(OC)c3)n2)cc1	x	n	x	x	n	x
Clc1ccc(N2O[C@H]3C=C[C@@H]2C3)nc1	30µM	x	u	n	x	x
Cc1ccc(-c2ccc(/C=N/NC(N)=S)o2)cc1	6µM	n	n	n	89µM	n
CCOc1ccc(C(=O)NC(=S)Nc2ccc(N3CCCCC3)cc2)cc1[N+](=O)[O-]	6µM	n	n	n	u	n
O=C1C=C(O)c2ccccc2C1=O	x	x	x	x	8.91µM	x
COC(=O)CC1Oc2ccc(C)cc2-n2cc(-c3ccc(C)cc3)nc21 (configuration not stated)	x	n	x	x	n	x
Cc1ccccc1C(=O)N1CCC(C(=O)N2CCN(c3ncccn3)CC2)CC1	n	n	n	n	n	n
COC(=O)CSCc1nc2ccccc2[nH]c1=O	12µM	n	n	n	u	n
CC1(c2ccccc2)CC(C)(C)N2C(=O)/C(=C3\SC(=S)NC3=O)c3cccc1c32 (configuration not stated)	24µM	n	n	n	n	n

Compound activity from PubChem.
